Measured values reported in PubChem BioAssay AID951 (NMMLSC, 2007).
Hit rate of the full screen: of about 190,000 compounds, about 140 (0.074%) were called active. For the sample, actives were picked, then their nearest neighbours and some compounds at random. Unmarked numbers belong to inactive results. Rule as the data show it: active = inhibition above about 40%.

Molecular target: Bcl-2-like protein 10 (Homo sapiens) (UniProt Q9HD36)
Test: inhibitors of Bim-Bcl-B binding, primary screen, biochemical, multiplexed, human Bcl-2 family (AID 951);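 also: 0% = tracer peptide without compound and 100% = reference inhibitor peptide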
Conditions: bead-based flow cytometry, Bim peptide-Bcl-B binding; at 10 µM; hits give high values

Chain of Bcl-2-like protein 10 (Homo sapiens) (Q9HD36 whole entry, looked up): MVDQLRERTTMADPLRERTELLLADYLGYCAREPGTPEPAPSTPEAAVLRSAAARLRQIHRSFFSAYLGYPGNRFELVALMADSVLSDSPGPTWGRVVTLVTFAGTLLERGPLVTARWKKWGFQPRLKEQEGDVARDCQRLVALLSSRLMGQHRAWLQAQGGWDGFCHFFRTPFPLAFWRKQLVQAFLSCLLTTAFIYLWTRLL

Compared with Cc1ccc(S(=O)(=O)NNC(=O)Nc2cccc3ccccc23)cc1, COc1ccc(N(C(=O)c2ccc(C)cc2)S(=O)(=O)c2cccs2)cc1 is lower in inhibition: 0% for the first, -6% for the second.

Going from CCOC(=O)c1c(-c2cccc(N)c2)cn2ccccc12 to CS(=O)(=O)Nc1cccc(-c2cn3ccccc3n2)c1, the inhibition falls from 17% to -2%.

First: COc1ccc2c(c1)CC[C@@H]1[C@@H]2CC[C@]2(C)C(=O)CC[C@@H]12
Second: COc1ccc(-n2cc(CNC3CCOCC3)c(-c3cccc(F)c3)n2)cc1
The inhibition of the first is higher: -3% for the first, -5% for the second.

First: CC(=O)C1C(c2ccc(Cl)cc2)c2c(n[nH]c2C)CC1(C)O (stereo not given)
Second: CC(C)C(=O)NCc1cc(-c2ccc(Cl)cc2)no1
The inhibition of the first is lower: -4% for the first, 5% for the second.

Going from CCNC(=O)COC(=O)CCNC(=O)c1cccc(C)c1 to O=C(COC(=O)CNC(=O)c1ccccc1F)NCC(F)(F)F, the inhibition falls from -4% to -5%.

First: NC(=O)C[n+]1cccc(C(N)=O)c1
Second: CCOC(=O)N/N=C/c1cccnc1
The inhibition of the first is higher: -1% for the first, -4% for the second.

Going from O=C(CP(=O)(c1ccccc1)c1ccccc1)N1CCOCC1 to OCC1(CCOc2ccccc2)CCN(Cc2cn[nH]c2-c2ccccc2)CC1, the inhibition rises from -6% to -2%.

First: CSc1ccc(/C=N/N2CCN(Cc3ccccc3Cl)CC2)cc1
Second: CC(=O)c1c(N2CCN(c3ccc(F)cc3)CC2)nc(=S)n(-c2ccccc2)c1C
The inhibition of the first is higher: -8% for the first, -11% for the second.

First: CCC(C(=O)OCC(=O)Nc1c(Cl)cc(Cl)cc1Cl)c1ccccc1 (stereo not given)
Second: CC(NC(=O)COC(=O)c1ccc2c(c1)OCO2)c1ccccc1 (stereo not given)
The inhibition of the first is lower: -7% for the first, 0% for the second.

First: C=CCn1c(SCC(N)=O)nnc1-c1cc2c(s1)CCC(CC)C2 (stereo not given)
Second: CC1CCc2sc(C(=O)N/N=C/C3CCCCC3)cc2C1 (stereo not given)
The inhibition of the first is lower: -12% for the first, -6% for the second.

Compared with N=C1C(c2nc3ccccc3[nH]2)=C(O)CN1NC(=O)c1c[nH]c2ccccc12, O=C(Nn1cnc2ccccc2c1=O)c1ccc([N+](=O)[O-])cc1Cl is higher in inhibition: -2% for the first, 0% for the second.

First: Cc1cc(C)c2nc(-c3cccnc3)cc(C(=O)Nc3ccc(S(=O)(=O)Nc4onc(C)c4C)cc3)c2c1
Second: Cc1ccc2nc(-c3ccncc3)cc(C(=O)Nc3ccc(OC(F)F)cc3)c2c1
The inhibition of the first is lower: -1% for the first, 1% for the second.

Going from O=C1N(c2ccc(Cl)cc2)C(c2ccc(Cl)cc2)N2CCCN12 (stereo not given) to CN(C)c1ccc(C(=S)N2CCN(C(=S)Nc3ccc(Cl)cc3)CC2)cc1, the inhibition rises from -11% to -6%.

First: CC(=O)NC(CC(=O)O)c1ccc(F)cc1 (stereo not given)
Second: COc1ccc(C(CC(=O)Nc2ccc(C)cc2)NC(=O)C(F)(F)F)cc1 (stereo not given)
The inhibition of the first is higher: -4% for the first, -9% for the second.

Going from Cc1ccc(CC2CC(=O)N(c3nc(C)cc(C)n3)C2=O)cc1 (stereo not given) to Cc1ccc(C(C)NC(=O)Cn2nc(C)c([N+](=O)[O-])c2C)cc1 (stereo not given), the inhibition falls from -1% to -3%.

First: CC(C)(C)c1nnc(N/N=C/c2ccc(O)cc2)n(N)c1=O
Second: Nc1nnnn1CC(=O)N/N=C/c1ccc(-c2cccc(Cl)c2)o1
The inhibition of the first is lower: -7% for the first, -4% for the second.

Fc1ccccc1N=C1Nc2cccc3cccc1c23 and NC(=O)c1ccccc1N=Cc1ccc2ccccc2c1 are the same in inhibition: -4% for the first, -4% for the second.

Going from Cc1ccccc1C(=O)OC1OC(=O)C(Cl)=C1Nc1ccccc1 (stereo not given) to Cc1ccc(C)c(NC(=O)CSc2nc3c(oc4ccccc43)c(=O)n2-c2ccccc2)c1, the inhibition falls from -2% to -6%.

Going from O=C(CSc1nn(-c2ccc(F)cc2)c(=S)s1)NC1CCS(=O)(=O)C1 (stereo not given) to N#CCSc1nn(-c2ccc(F)cc2)c(=S)s1, the inhibition falls from -1% to -7%.

First: O=C(Nc1ccc(Br)cn1)c1ccc([N+](=O)[O-])cc1Cl
Second: Cc1cc(C)n(CC(=O)Nc2ccc([N+](=O)[O-])cc2)n1
The inhibition of the first is lower: -6% for the first, 0% for the second.

First: Cc1ccc(COc2ccc(C(=O)NN)cc2)cc1
Second: Cc1ccc(C(=O)N/C(=C/c2cccnc2)C(=O)O)cc1
The inhibition of the first is higher: -3% for the first, -7% for the second.

First: COc1cc(C2/C(=C(\O)c3ccc4c(c3)CC(C)O4)C(=O)C(=O)N2Cc2ccco2)ccc1O (stereo not given)
Second: COc1ccccc1N1CCN(CC(=O)NC(=O)NCc2ccco2)CC1
The inhibition of the first is higher: 1% for the first, -9% for the second.

Going from O=C(O)/C=C/c1ccc(S(=O)(=O)N2CCCCCC2)cc1 to CN1CCN(c2ccc(S(=O)(=O)N3CCCCC3)cc2NC(=O)Cc2ccccc2F)CC1, the inhibition falls from 0% to -4%.

First: Cc1cc(Cl)c(S(=O)(=O)Nc2ccc3c(c2)OCCO3)cc1OCC(N)=O
Second: Cc1cc(Cl)c(S(=O)(=O)NCCC(=O)O)cc1OCC(N)=O
The inhibition of the first is higher: -2% for the first, -7% for the second.

Compared with CCOc1cc2[nH]c(=O)n(Cc3ccc(C(=O)NCCCN4CCCC4=O)cc3)c(=O)c2cc1OCC, CCOc1cc(NC(=S)NCCCOC)c(OCC)cc1NC(=O)c1ccco1 is lower in inhibition: -6% for the first, -11% for the second.

Compared with OCC1(Cc2ccccc2C(F)(F)F)CCN(Cc2cccc3cnccc23)CC1, O=C(CCC1CCCN(Cc2ccc(O)c(Cl)c2)C1)NCc1ccccc1F (stereo not given) is lower in inhibition: 0% for the first, -1% for the second.

First: CCOc1ccc(NC(=O)CSc2nc3ccccc3c(=O)n2Cc2cccs2)cc1
Second: CSCCC(NC(=O)COc1ccccc1)C(=O)Nc1ccc(C)cc1 (stereo not given)
The inhibition of the first is lower: -7% for the first, -6% for the second.

Compared with Cc1ccc(S(=O)(=O)N2CCOCC2)cc1C(=O)OC1CCCCC1=O (stereo not given), O=C(NC1CCCCC1)C1CCCN(S(=O)(=O)c2ccc(Br)s2)C1 (stereo not given) is higher in inhibition: -7% for the first, -6% for the second.

Going from N/C(=N/O)c1cccn1Cc1ccccc1[N+](=O)[O-] to Cc1nc2ccccc2n1CC(=O)N/N=C/c1cccs1, the inhibition falls from -4% to -6%.

CC(C)NC(=O)/C(C#N)=C\c1ccc(N(C)C)c(Br)c1 and CC(C)NC(=O)c1ccc(Cl)cc1Cl are the same in inhibition: -2% for the first, -2% for the second.

Compared with CCc1nccn1S(=O)(=O)c1cccc([N+](=O)[O-])c1, Cc1ccc(NC(=O)O/N=C/c2cccc([N+](=O)[O-])c2)cc1 is higher in inhibition: -2% for the first, 0% for the second.

Going from CCc1c(SCCC(=O)O)nc2ccccc2c1C to CC1=NN(C(=O)CCCc2ccccc2)C(O)(C(F)(F)F)C1 (stereo not given), the inhibition rises from -7% to -2%.

Compared with CN(Cc1ccccn1)Cc1nc(-c2ccc(Cl)cc2)no1, Clc1ccc(CSc2nnc(/C=C/c3ccccc3)o2)c(Cl)c1 is lower in inhibition: -6% for the first, -9% for the second.

Compared with Cc1cc(C)n(-c2ccc3nncn3n2)n1, Cc1ccc(Nc2nc(CSc3nnc(-c4ccncc4)n3-c3ccccc3C)cs2)cc1 is lower in inhibition: 2% for the first, -11% for the second.

Compared with Cc1ccc(C2=NN(C(=O)CSc3nc(N)cc(N)n3)C(c3ccco3)C2)cc1 (stereo not given), CCOC(=O)C1(C)NC(c2ccco2)C2C(=O)N(c3ccccc3)C(=O)C21 (stereo not given) is higher in inhibition: -27% for the first, -1% for the second.

Compared with COc1ccc(Cl)cc1N(CC(=O)N1CCCCC1)S(C)(=O)=O, COc1ccc(N2CCN(C(=O)CNS(=O)(=O)c3ccc(C)c(C)c3)CC2)cc1 is higher in inhibition: -5% for the first, -2% for the second.

Going from CSCc1cc(N2CCOCC2)nc(SCc2ccc(Cl)cc2Cl)n1 to Cc1nc(CC(=O)NNS(=O)(=O)c2ccc(F)c(Cl)c2)cs1, the inhibition rises from -11% to 1%.

Going from Cc1cccc(NC(=S)N2CCCC(c3nc4ccccc4[nH]3)C2)c1 (stereo not given) to CCCCc1ccc(NC(=S)N2CCCC(CO)C2)cc1 (stereo not given), the inhibition rises from -14% to -7%.

First: O=C(COC(=O)[C@H](Cc1ccccc1)NC(=O)c1cccs1)Nc1cc(F)ccc1F
Second: O=C(CC(NC(=O)c1ccccc1)c1ccccc1)Nc1ccc(F)c(F)c1 (stereo not given)
The inhibition of the first is lower: -14% for the first, -6% for the second.

First: C/C(=N\NC(=O)c1cccc(N2CCCC2=O)c1)c1ccc(N)cc1
Second: CCN(CC)CCNC(=O)c1ccc(NS(=O)(=O)c2ccc3c(c2)OCCO3)cc1
The inhibition of the first is lower: -7% for the first, 0% for the second.

First: CC(O)C(NS(=O)(=O)c1ccc(Cl)cc1)C(=O)OCc1cc([N+](=O)[O-])cc2c1OCOC2 (stereo not given)
Second: CN1CCN(CCNC(=O)Nc2ccc([N+](=O)[O-])cc2)CC1
The inhibition of the first is higher: 0% for the first, -5% for the second.

Compared with c1ccc2c(c1)CSc1sccc1C2=C1CCNCC1, O=c1c(-c2ccccc2)cnc2n1CCS2 is higher in inhibition: -4% for the first, -2% for the second.

CCN(CC)P(=O)(Nc1ccc(SC(F)F)cc1)c1ccc(N(C)C)cc1NC(=O)c1ccco1 (stereo not given) and CCCCN(CC(=O)NC(C)(C)C)C(=O)C(=O)Nc1ccc2c(c1)OCCO2 are the same in inhibition: 1% for the first, 1% for the second.

CN(C)C(=O)N1CCNCC1 and CCC(CC)C(=O)N1CCN(c2cccc(C)c2C)CC1 are the same in inhibition: 0% for the first, 0% for the second.

First: CCN(CCn1cccn1)Cc1cn[nH]c1-c1ccc(OC)cc1F
Second: Cn1c(-c2sccc2OCc2cccc(C(F)(F)F)c2)n[nH]c1=S
The inhibition of the first is higher: -4% for the first, -24% for the second.

Going from CCOC(=O)c1oc2c(CN3CCN(CCO)CC3)c(O)c(CC)cc2c(=O)c1-c1nc2ccccc2s1 to Cc1c(CN2CCCCC2)c(O)n(CCO)c(=O)c1C#N, the inhibition falls from 0% to -3%.

First: N#Cc1ccccc1NC(=O)COc1c(Br)cc(Br)c2cccnc12
Second: CCOc1cc(NC(=O)CCl)c(OCC)cc1NC(C)=O
The inhibition of the first is lower: -7% for the first, -4% for the second.

Going from O=C(CC1SCCNC1=O)Nc1ccc(Cl)c(Cl)c1 (stereo not given) to CNC(=O)C(=O)N/N=C/c1ccccn1, the inhibition rises from -1% to 2%.

With CCCC1NC(=S)NC(C)=C1C(C)=O (stereo not given) the inhibition was -2%.

In the case of Cc1ccccc1-n1nc(SCC(=O)O)sc1=S, the inhibition is reported as 43% (active).
For Cc1cc(Cl)c(S(=O)(=O)NCC2CCCO2)cc1OCC(N)=O (stereo not given), the inhibition was 80% (active).
CSCc1cc(N(C)C)nc(SCc2ccc(Cl)cc2Cl)n1 was tested, and the inhibition was 69% (active).
